For some assays here: Entries with a potency or affinity are not part of this list. The source made the active and inactive calls. Unless noted, how the calls were made is not given here.
Columns and labels:
[1] = antimalarial activity against Dd2 strain (AID 2302;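 active means growth inhibition above 50% at the single 2 µM test dose, taken to imply half-maximal potency below 2 µM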;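 further: 0% = DMSO untreated growth and 100% = chloroquine plus artemisinin killed control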); conditions: P. falciparum Dd2 in RBCs, LDH growth readout, 72 h; at 2 µM; hits give high values
[2] = HepG2 cytotoxicity, primary screen, cytotoxicity control for P. falciparum antimalarial project, cell-based, ATP luminescence (AID 2303;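 active means inhibition above 50%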;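 further: 0% = DMSO wells and 100% = digitonin-killed cells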); conditions: HepG2 viability, 24-48 h, at 10 µM, hits give high values
[3] = target: L-lactate dehydrogenase (Plasmodium falciparum (isolate CDC / Honduras)) (UniProt Q27743); assay: PfLDH activity inhibition – cell lysate, 3D7 strain, counter-screen for P. falciparum growth inhibition project (AID 2304);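 further: 0% = vehicle and 100% = reference inhibitor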; conditions: P. falciparum 3D7 crude extract, LDH APAD/NBT absorbance; at 2 µM; hits give high values
L-lactate dehydrogenase (Plasmodium falciparum (isolate CDC / Honduras)), sequence (Q27743 whole entry, looked up): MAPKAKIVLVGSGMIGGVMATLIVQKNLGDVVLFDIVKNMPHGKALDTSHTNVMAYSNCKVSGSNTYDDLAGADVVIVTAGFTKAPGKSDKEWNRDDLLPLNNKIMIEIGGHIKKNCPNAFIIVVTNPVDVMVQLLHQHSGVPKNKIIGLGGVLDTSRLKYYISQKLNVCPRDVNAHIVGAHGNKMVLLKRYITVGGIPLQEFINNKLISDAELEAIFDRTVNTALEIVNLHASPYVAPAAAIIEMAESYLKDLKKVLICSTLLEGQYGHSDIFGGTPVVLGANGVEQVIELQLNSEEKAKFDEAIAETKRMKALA

[4] = inhibition of 3D7 malaria parasite growth – strain 3D7 (AID 2306);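 further: 0% = DMSO wells and 100% = chloroquine plus artemisinin control wells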; conditions: P. falciparum 3D7 erythrocytic growth, LDH absorbance, 72 h; at 2 µM; hits give high values
[5] = target: Calcium-dependent protein kinase 1 (Plasmodium falciparum (isolate 3D7)) (UniProt P62344); assay: PfCDPK1 kinase inhibitors, biochemical, TCAMS library (AID 1159585; cut-off not given, nearly all actives have IC50 up to about 0.98 µM;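 further: inhibitors leave more ATP so luminescence rises with inhibition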); conditions: recombinant PfCDPK1, Kinase-Glo ATP depletion luminescence
Calcium-dependent protein kinase 1 (Plasmodium falciparum (isolate 3D7)), sequence (P62344 whole entry, looked up): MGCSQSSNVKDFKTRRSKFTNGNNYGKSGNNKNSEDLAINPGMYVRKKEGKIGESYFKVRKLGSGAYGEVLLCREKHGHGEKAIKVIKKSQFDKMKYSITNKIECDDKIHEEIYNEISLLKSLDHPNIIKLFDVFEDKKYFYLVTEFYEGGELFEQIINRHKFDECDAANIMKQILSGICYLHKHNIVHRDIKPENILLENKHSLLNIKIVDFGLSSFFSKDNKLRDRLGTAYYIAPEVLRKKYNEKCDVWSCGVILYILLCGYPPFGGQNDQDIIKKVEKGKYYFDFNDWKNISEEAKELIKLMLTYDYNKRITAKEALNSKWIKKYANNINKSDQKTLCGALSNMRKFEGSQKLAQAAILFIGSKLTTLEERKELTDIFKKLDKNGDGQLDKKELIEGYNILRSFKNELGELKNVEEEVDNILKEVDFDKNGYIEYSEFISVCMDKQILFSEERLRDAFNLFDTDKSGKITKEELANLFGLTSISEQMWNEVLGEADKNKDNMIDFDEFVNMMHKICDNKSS

[6] = target: Plasmodium falciparum protein kinase 6 (PK6, PF3D7_1337100) (UniProt Q8IDW1); assay: PfPK6 kinase inhibitors, biochemical, TCAMS library (AID 1159586); conditions: recombinant PfPK6, Kinase-Glo ATP depletion luminescence
Plasmodium falciparum protein kinase 6 (PK6, PF3D7_1337100), sequence (Q8IDW1 1-305): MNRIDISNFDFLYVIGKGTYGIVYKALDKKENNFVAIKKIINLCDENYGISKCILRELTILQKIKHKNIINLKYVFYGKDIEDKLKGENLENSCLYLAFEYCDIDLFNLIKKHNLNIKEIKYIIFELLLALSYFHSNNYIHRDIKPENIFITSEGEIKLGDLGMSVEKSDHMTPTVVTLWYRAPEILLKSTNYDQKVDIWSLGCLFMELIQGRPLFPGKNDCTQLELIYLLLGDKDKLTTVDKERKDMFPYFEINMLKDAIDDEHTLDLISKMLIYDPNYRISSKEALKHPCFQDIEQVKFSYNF

[7] = target: Protein kinase 7 (PK7), Plasmodium falciparum 3D7 (PF3D7_0213400) (UniProt Q7YTF7); assay: inhibition of Plasmodium PK7 catalytic activity – biochemical, TCAMS antimalarial set, Kinase-Glo luminescence (AID 1159587); conditions: recombinant PfPK7, Kinase-Glo ATP depletion luminescence
Protein kinase 7 (PK7), Plasmodium falciparum 3D7 (PF3D7_0213400), sequence (Q7YTF7 1-343): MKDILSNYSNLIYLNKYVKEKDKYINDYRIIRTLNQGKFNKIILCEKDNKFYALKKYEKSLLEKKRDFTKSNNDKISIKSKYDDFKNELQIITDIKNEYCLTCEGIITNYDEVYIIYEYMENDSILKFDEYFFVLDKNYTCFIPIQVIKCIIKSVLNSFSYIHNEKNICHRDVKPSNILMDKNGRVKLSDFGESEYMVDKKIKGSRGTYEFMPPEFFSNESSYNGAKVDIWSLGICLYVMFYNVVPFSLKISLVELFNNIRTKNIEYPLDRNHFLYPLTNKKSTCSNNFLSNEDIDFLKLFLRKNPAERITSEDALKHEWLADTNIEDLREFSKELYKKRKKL

[8] = target: Calcium-dependent protein kinase 4 (Plasmodium falciparum (isolate 3D7)) (UniProt Q8IBS5); assay: PfCDPK4 kinase inhibitors, biochemical, TCAMS library (AID 1159588; cut-off not given, nearly all actives have IC50 up to about 0.91 µM); conditions: recombinant PfCDPK4, Kinase-Glo ATP depletion luminescence
Calcium-dependent protein kinase 4 (Plasmodium falciparum (isolate 3D7)), sequence (Q8IBS5 whole entry, looked up): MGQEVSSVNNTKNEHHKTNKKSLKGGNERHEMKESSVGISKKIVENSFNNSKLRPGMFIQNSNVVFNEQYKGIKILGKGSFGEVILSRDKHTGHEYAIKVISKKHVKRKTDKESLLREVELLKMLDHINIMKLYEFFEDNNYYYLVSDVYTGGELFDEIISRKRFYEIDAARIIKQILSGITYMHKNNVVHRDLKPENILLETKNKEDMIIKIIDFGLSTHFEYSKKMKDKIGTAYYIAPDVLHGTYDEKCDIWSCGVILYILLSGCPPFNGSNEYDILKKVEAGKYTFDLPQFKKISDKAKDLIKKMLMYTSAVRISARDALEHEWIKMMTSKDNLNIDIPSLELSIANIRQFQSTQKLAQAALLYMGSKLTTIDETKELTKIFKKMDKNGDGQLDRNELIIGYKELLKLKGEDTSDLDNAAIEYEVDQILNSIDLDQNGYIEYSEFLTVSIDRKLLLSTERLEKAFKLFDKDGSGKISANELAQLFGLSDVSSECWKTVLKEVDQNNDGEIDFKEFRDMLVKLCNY

O=C(CSc1nc2ccccc2c(=O)n1C1CC1)Nc1cc(C(F)(F)F)ccc1Cl
inactive: inhibition [2] 5% | inhibition [3] 2% | outcome [5] | outcome [6] | outcome [7] | outcome [8]
active: growth inhibition [1] 96% | growth inhibition [4] 97%

CCCCCCNC(=O)C1Cc2c([nH]c3ccc(Br)cc23)C2(CCN(Cc3ccccc3)CC2)N1 (stereo not given)
inactive: inhibition [3] 6% | outcome [5] | outcome [6] | outcome [7] | outcome [8]
active: growth inhibition [1] 75% | inhibition [2] 100% | growth inhibition [4] 100%

c1cc(CN2CCN(CCN3CCOCC3)CC2)cc(-c2cccc(-c3nc4ccccc4[nH]3)c2)c1
active: growth inhibition [1] 100% | growth inhibition [4] 100%
inactive: inhibition [2] 29% | inhibition [3] -2% | outcome [5] | outcome [6] | outcome [7] | outcome [8]

CC(CN1CCN(C)CC1)C(=O)Nc1ccc(-c2csc(-c3nc4ccccc4[nH]3)c2)cc1 (stereo not given)
inactive: growth inhibition [1] 26% | inhibition [2] 15% | inhibition [3] -4% | outcome [5] | outcome [6] | outcome [7] | outcome [8]
active: growth inhibition [4] 93%

COC(=O)c1cc(OC)c(OC)cc1NC(=O)NC12CC3CC(CC(C3)C1)C2
active: growth inhibition [4] 94%
inactive: growth inhibition [1] 3% | inhibition [2] 6% | inhibition [3] 6% | outcome [5] | outcome [6] | outcome [7] | outcome [8]

CC(=O)Nc1ccc(S(=O)(=O)Nc2ccc(Nc3nc(C)cc(N(C)C)n3)cc2)cc1
active: growth inhibition [4] 100%
inactive: growth inhibition [1] 22% | inhibition [2] -2% | inhibition [3] -1% | outcome [5] | outcome [6] | outcome [7] | outcome [8]

Cc1cc(N)c2cc(NC(=O)/C=C/c3ccccc3)ccc2n1
active: growth inhibition [1] 68% | growth inhibition [4] 102%
inactive: inhibition [2] 20% | inhibition [3] 0% | outcome [5] | outcome [6] | outcome [7] | outcome [8]

CCOc1ccc(N(CC)S(=O)(=O)c2cc(Br)cc3c2N(C(=O)C2CC2)CC3)cc1
active: growth inhibition [1] 97% | growth inhibition [4] 99%
inactive: inhibition [2] -4% | inhibition [3] -5% | outcome [5] | outcome [6] | outcome [7] | outcome [8]

Cc1cc(NC(=O)c2cccs2)ccc1OC1CCN(Cc2ccc(F)cc2)C1 (stereo not given)
active: growth inhibition [1] 92% | growth inhibition [4] 95%
inactive: inhibition [2] 0% | inhibition [3] 0% | outcome [5] | outcome [6] | outcome [7] | outcome [8]

COc1ccc2nccc([C@@H](O)CN3CCC(NC(=O)COc4nc(SCc5ccc(F)cc5)nc5c4CCC5)CC3)c2c1
inactive: inhibition [2] 29% | inhibition [3] -2% | outcome [5] | outcome [6] | outcome [7] | outcome [8]
active: growth inhibition [1] 78% | growth inhibition [4] 96%

CC(C)c1ccc(CN2CCCCC(NC(=O)c3cc(-c4ccccc4F)cs3)C2)cc1 (stereo not given)
active: growth inhibition [1] 84% | growth inhibition [4] 99%
inactive: inhibition [2] 18% | inhibition [3] -2% | outcome [5] | outcome [6] | outcome [7] | outcome [8]

CN(CCN)Cc1cccc(-c2cccc(-c3nc4ccc(F)cc4[nH]3)c2)c1
active: growth inhibition [4] 95%
inactive: growth inhibition [1] 19% | inhibition [2] 20% | inhibition [3] 6% | outcome [5] | outcome [6] | outcome [7] | outcome [8]

CN(C)c1ccc(-c2csc(C(=O)NCC3CCN(Cc4cccc(C(F)(F)F)c4)C3)c2)cc1 (stereo not given)
active: growth inhibition [1] 58% | growth inhibition [4] 97%
inactive: inhibition [2] 15% | inhibition [3] -2% | outcome [5] | outcome [6] | outcome [7] | outcome [8]

CN1CCCN(Cc2ccc(-c3cccc(NC(=O)c4cccc(F)c4)c3)cc2)CC1
inactive: growth inhibition [1] 12% | inhibition [2] 28% | inhibition [3] -3% | outcome [5] | outcome [6] | outcome [7] | outcome [8]
active: growth inhibition [4] 91%

Cc1noc(C)c1-c1cccc(CNCc2ccc(-c3ccc(-c4nc5ccc(C(F)(F)F)cc5[nH]4)cc3)cc2)c1
inactive: inhibition [2] 35% | inhibition [3] 2% | outcome [5] | outcome [6] | outcome [7] | outcome [8]
active: growth inhibition [1] 97% | growth inhibition [4] 102%

CCCCN=C(N)Nc1ccc(OCCCOc2ccc(NC(N)=NCCCC)cc2)cc1
active: growth inhibition [1] 97% | growth inhibition [4] 96%
inactive: inhibition [2] 15% | inhibition [3] 4% | outcome [5] | outcome [6] | outcome [7] | outcome [8]

CCCCCCNc1cc(C)nc2ccc(OC)cc12
inactive: inhibition [2] 19% | inhibition [3] -2% | outcome [5] | outcome [6] | outcome [7] | outcome [8]
active: growth inhibition [1] 94% | growth inhibition [4] 100%

O=C(c1cccs1)N1N=C(c2cccs2)CC1c1cccc([N+](=O)[O-])c1 (stereo not given)
inactive: growth inhibition [1] 27% | inhibition [2] 5% | inhibition [3] -10% | outcome [5] | outcome [6] | outcome [7] | outcome [8]
active: growth inhibition [4] 95%

COc1c(C2CCN(CCCCNC(=O)c3cc(-c4ccc(Cl)cc4)oc3C)CC2)ccc2c1CCCC2
inactive: growth inhibition [1] 27% | inhibition [3] 2% | outcome [5] | outcome [6] | outcome [7] | outcome [8]
active: inhibition [2] 93% | growth inhibition [4] 97%

Oc1ccc(CCCc2cc(Oc3c(I)cc(CCc4ncc[nH]4)cc3I)ccc2O)cc1
active: growth inhibition [4] 95%
inactive: growth inhibition [1] 7% | inhibition [2] 26% | inhibition [3] -9% | outcome [5] | outcome [6] | outcome [7] | outcome [8]

O=S(=O)(Nc1ccc(CCN2CCC(N3CCCCC3)CC2)cc1)c1ccccc1C(F)(F)F
inactive: growth inhibition [1] 8% | inhibition [2] 9% | inhibition [3] -3% | outcome [5] | outcome [6] | outcome [7] | outcome [8]
active: growth inhibition [4] 95%

Cc1cccc2[nH]c(-c3ccc(-c4ccc(CNC(C)C)cc4)cc3)nc12
active: growth inhibition [1] 62% | growth inhibition [4] 99%
inactive: inhibition [2] 12% | inhibition [3] 0% | outcome [5] | outcome [6] | outcome [7] | outcome [8]

CCCCn1c(Sc2ccc(C#N)c([N+](=O)[O-])c2)nnc1-c1cccc(Cl)c1
inactive: inhibition [2] 30% | inhibition [3] 2% | outcome [5] | outcome [6] | outcome [7] | outcome [8]
active: growth inhibition [1] 87% | growth inhibition [4] 96%

O=C(CC1NC(=O)c2ccccc21)Nc1ccc(-c2ccc(-c3nc4ccc(C(F)(F)F)cc4[nH]3)cc2)cc1 (stereo not given)
active: growth inhibition [1] 70% | growth inhibition [4] 87%
inactive: inhibition [2] 39% | inhibition [3] -2% | outcome [5] | outcome [6] | outcome [7] | outcome [8]

O=C(/C=C/c1ccc(Cl)c(Cl)c1)NCCCCCN1CCC(NC(=O)Nc2ccc(Oc3ccccc3)cc2)C1 (stereo not given)
active: growth inhibition [4] 99%
inactive: growth inhibition [1] 6% | inhibition [2] 35% | inhibition [3] 4% | outcome [5] | outcome [6] | outcome [7] | outcome [8]

CN(C)C(=O)CC(=O)NCc1c(Cl)cccc1Cl
active: growth inhibition [4] 95%
inactive: growth inhibition [1] 2% | inhibition [2] 2% | inhibition [3] -4% | outcome [5] | outcome [6] | outcome [7] | outcome [8]

Fc1cccc(Nc2nc(NCc3ccc(Cl)c(Cl)c3)nc(Nc3cccc(F)c3)n2)c1
inactive: growth inhibition [1] 7% | inhibition [2] -5% | inhibition [3] 3% | outcome [5] | outcome [6] | outcome [7] | outcome [8]
active: growth inhibition [4] 99%

Cc1ccc(CNC(=O)[C@H](CC(C)C)Nc2cc(C)nc(NCC3CCCCC3)n2)cc1
active: growth inhibition [4] 96%
inactive: growth inhibition [1] 44% | inhibition [2] 6% | inhibition [3] -2% | outcome [5] | outcome [6] | outcome [7] | outcome [8]

CCCCCCCN1CC[C@@H](CCCc2ccnc3ccc(OCCN4CCOCC4)cc23)[C@@H](CC)C1
inactive: growth inhibition [1] 3% | inhibition [2] 14% | inhibition [3] 0% | outcome [5] | outcome [6] | outcome [7] | outcome [8]
active: growth inhibition [4] 89%

Clc1ccc(CNc2nc(NCCc3cnc[nH]3)nc(NC3CCCCC3)n2)cc1
inactive: growth inhibition [1] 1% | inhibition [2] -5% | inhibition [3] -3% | outcome [5] | outcome [6] | outcome [7] | outcome [8]
active: growth inhibition [4] 100%

O=C(NC1CC1)c1ccc(N2CCC(c3ccccc3)CC2)nc1
active: growth inhibition [1] 92% | growth inhibition [4] 93%
inactive: inhibition [2] 16% | inhibition [3] 1% | outcome [5] | outcome [6] | outcome [7] | outcome [8]

O=C(/C=C/c1ccc(Cl)c(Cl)c1)NCCCCCN1CCC(NC(=O)NC2CCCCCC2)CC1
inactive: growth inhibition [1] 41% | inhibition [2] 15% | inhibition [3] -3% | outcome [5] | outcome [6] | outcome [7] | outcome [8]
active: growth inhibition [4] 99%

CN1CCCC1CCNc1ncc2c(-c3ccc(NC(=O)Nc4cc(C(F)(F)F)ccc4F)cc3)nn(C)c2n1 (stereo not given)
active: growth inhibition [1] 72% | inhibition [2] 74% | growth inhibition [4] 96%
inactive: inhibition [3] 0% | outcome [5] | outcome [6] | outcome [7] | outcome [8]

CN1CCCN(Cc2ccc(-c3cccc(NC(=O)c4ccc(Cl)cc4)c3)cc2)CC1
active: growth inhibition [1] 50% | growth inhibition [4] 98%
inactive: inhibition [2] 34% | inhibition [3] -4% | outcome [5] | outcome [6] | outcome [7] | outcome [8]

O=C(Nc1ccc(C(=O)Oc2ccc(-c3ccccc3)cc2)cc1)N[C@@H](Cc1ccc(O)cc1)C(=O)NC1CCN(Cc2ccc(O)cc2)C1 (stereo not given in full)
active: growth inhibition [1] 60% | growth inhibition [4] 94%
inactive: inhibition [2] -7% | inhibition [3] 0% | outcome [5] | outcome [6] | outcome [7] | outcome [8]

Cc1ccccc1CNc1nccc(NCCC(=O)Nc2ccccc2)n1
active: growth inhibition [4] 90%
inactive: growth inhibition [1] 15% | inhibition [2] 16% | inhibition [3] -3% | outcome [5] | outcome [6] | outcome [7] | outcome [8]

Cc1ccc2c(=O)n(C)c(=O)n(C)c2n1
inactive: growth inhibition [1] -3% | inhibition [2] 15% | inhibition [3] 4% | outcome [5] | outcome [6] | outcome [7] | outcome [8]
active: growth inhibition [4] 98%

Cn1cnc(CCNC(=O)c2cccc(-c3ccc(-c4nc5ccc(F)cc5[nH]4)cc3)c2)c1
active: growth inhibition [4] 88%
inactive: growth inhibition [1] 5% | inhibition [2] 26% | inhibition [3] 4% | outcome [5] | outcome [6] | outcome [7] | outcome [8]

CCn1c(Sc2ccc(C#N)c([N+](=O)[O-])c2)nnc1-c1cc(OC)cc(OC)c1
active: growth inhibition [1] 82% | growth inhibition [4] 93%
inactive: inhibition [2] 7% | inhibition [3] -2% | outcome [5] | outcome [6] | outcome [7] | outcome [8]

O=C(NCCN1CCC(NC(=O)c2ccc(-c3ccccn3)s2)CC1)c1ccc(Cl)c(Cl)c1
inactive: growth inhibition [1] 48% | inhibition [2] 24% | inhibition [3] -5% | outcome [5] | outcome [6] | outcome [7] | outcome [8]
active: growth inhibition [4] 97%
